{
  "source": "PubChem BioAssay (NCATS)",
  "note": "Records with an inconclusive call do not appear. A number with no mark means an inactive call. Activity calls are given as the source filed them. Calls follow the shape of the dose curve; as a rule, active = well fitted cell-killing curve with a large enough effect; inconclusive = small, poorly fitted or top-dose-only effect, or effect the other way; inactive = no such curve, though single readings can be large or run the other way. Potency is read from the fitted curve at half-maximal effect.",
  "data": [
    {"test": "Viability qHTS for spleen associated tyrosine kinase inhibitor (SYKi) drug resistant MV4-11 cells (AID 1963824); also: nearly all actives have a fitted effect of over 35% in size", "conditions": "SYKi-resistant MV4-11 viability, CellTiter-Glo, 72 h; series mostly up to 45 µM; viability, % of control: at the top concentration", "method_in_brief": "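SYK-inhibitor-resistant MV4-11 AML cells were seeded at 500 per well onto compound and cultured 72 hours (37 °C, 5% CO2). CellTiter-Glo was then added, and after 10 min at room temperature, luminescence gave viability.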", "values": [
      {"smiles": "CC1=CC(=O)OC(C)(CC(C)(O)C(=O)O)C1", "note": "(stereo not drawn)", "viability, % of control": "86.5%"},
      {"smiles": "CCC(C)CNCC(=O)N1CCC2SC=CC2C1COc1cccc(C)c1", "note": "(stereo not drawn)", "Potency": "10.3 µM (active)"},
      {"smiles": "CC1=CC(=O)CC(C)(C)C1(O)CCC(C)O", "note": "(stereo not drawn)", "viability, % of control": "60.7%"},
      {"smiles": "O=c1cc[nH]c(=S)[nH]1", "Potency": "11.9 µM (active)"},
      {"smiles": "C/C1=C\\CCC2=CC(OC2=O)C(C)(C)/C=C/C1=O", "note": "(stereo not drawn)", "Potency": "2.31 µM (active)"},
      {"smiles": "CCOc1cc(CC(=O)NC(CC(C)C)c2ccccc2N2CCCCC2)ccc1C(=O)O", "note": "(stereo not drawn)", "viability, % of control": "71.5%"},
      {"smiles": "Oc1cc(CNC(=S)/C=C/c2cc(O)c(O)c(Br)c2)cc(O)c1O", "Potency": "1.84 µM (active)"},
      {"smiles": "C[C@@H]1O[C@@H](OC(=O)Cc2ccccc2)[C@H](O)[C@H](O)[C@H]1O", "viability, % of control": "90.4%"},
      {"smiles": "O=C(c1ccc(-c2ccc(Cl)cc2)o1)N(Cc1ccccn1)c1ccc(N2CCNCC2)cc1", "Potency": "9.2 µM (active)"},
      {"smiles": "CC1(C)CC[C@]2(C(=O)O[C@@H]3O[C@H](CO)[C@@H](O)[C@H](O)[C@H]3O)CC[C@]3(C)C(=CCC4[C@@]5(C)CC[C@H](O[C@@H]6O[C@H](C(=O)O)[C@@H](O[C@@H]7O[C@H](CO)[C@@H](O)[C@H](O)[C@H]7O)[C@H](O)[C@H]6O[C@@H]6O[C@H](CO)[C@@H](O)[C@H](O)[C@H]6O)C(C)(C)C5CC[C@]43C)C2C1", "note": "(stereo partly drawn)", "viability, % of control": "104% [at 9.25 µM]"},
      {"smiles": "C=C1CC23CC1CCC2C12OC(=O)C(C)(CCC1O)C2C3C(=O)O", "note": "(stereo not drawn)", "viability, % of control": "66.5%"},
      {"smiles": "CCOC(=O)c1cc(C#N)c(N2CCC(C(=O)NS(=O)(=O)Cc3ccccc3)CC2)nc1C", "viability, % of control": "57.8%"},
      {"smiles": "COc1c(C)c(OCC(O)C(C)(C)O)cc2c1CNC2=O", "note": "(stereo not drawn)", "viability, % of control": "78.3%"}
    ]}
  ]
}
